# Assay outcomes as filed in PubChem.
# Rows were chosen to be rich in hits. Some 4.4% of all compounds tested hit in one or more screens of this group.
# HPGD block = HPGD (human) dehydrogenase inhibition; P15428; purified HPGD, NADH fluorescence kinetic, PGE2 substrate; Potency, µM, hits mostly inhibitors; hit rate 4.3% among 150,000; active = well fitted inhibition curve with a large enough effect, not every such curve was filed as active; inconclusive = small, poorly fitted or top-dose-only effect, or another doubt; inactive = no such curve, though single readings can be large or run the other way
# Target sequence (P15428 whole entry, looked up): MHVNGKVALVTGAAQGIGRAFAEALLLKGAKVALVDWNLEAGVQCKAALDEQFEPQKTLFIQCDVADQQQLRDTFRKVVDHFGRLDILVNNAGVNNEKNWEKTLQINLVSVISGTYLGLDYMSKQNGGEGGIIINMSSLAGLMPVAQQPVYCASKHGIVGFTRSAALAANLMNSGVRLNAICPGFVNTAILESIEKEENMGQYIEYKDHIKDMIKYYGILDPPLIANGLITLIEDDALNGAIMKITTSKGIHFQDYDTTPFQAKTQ
#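 NADH formation kinetics: reaction with 30 uM PGE2 and 1 mM NAD+ (final), 20 nM enzyme, Tris-HCl pH 8 with Tween 20, after 15 min compound preincubation at room temperature. Fluorescence change, last versus first of five reads.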
# 12-hLO inh = inhibitors of human 12-lipoxygenase (ALOX12); AID 1452; P18054; hit rate 0.12% among 150,000; Potency, µM (titrated, usually from 57.1 µM), most hits filed as inhibitors; purified 12-hLO, xylenol orange hydroperoxide absorbance; note: nearly all actives have a fitted effect of over 55% in size
#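 Hydroperoxide output read as Fe(III)-xylenol orange absorbance, 573-to-405 nm ratio, after 30 min reaction with 40 uM arachidonic acid. Enzyme: 150 nM purified human 12hLO, 15 min compound preincubation; 25 mM Hepes pH 7.0, room temperature.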
# p53ts 39C kill = p53ts cell cytotoxicity, nonpermissive temperature; H1299-p53A138V viability at 39C, ATP luminescence, 24 h; Potency, µM (series often up to 46.1 µM), usual class: cytotoxic; hit rate 1.5% among 130,000; note: nearly all actives have a fitted effect of over 55% in size
# p53ts 32C tox = kills p53ts cells at the permissive temperature | H1299-p53A138V at 32C, ATP luminescence viability, 24 h | Potency, µM (top dose mostly 46.1 µM), hits mostly cytotoxic | hit rate 0.93% among 130,000; note: nearly all actives have a fitted effect of over 55% in size
#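 Viability by ATPlite luminescence after 24 h compound treatment (up to 46 uM) at the permissive 32C. Cells are H1299 carrying p53 A138V. Scale runs from DMSO basal to 100 uM tamoxifen as full kill; AC50 from Hill fits.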
# Hits are given with their value; n = inactive; u = inconclusive; x = not tested or not shown; [ ] = remark or other dose. Unless noted, calls come from the whole dose curve; as a rule, active = well fitted curve in the direction sought with a large enough effect; inconclusive = small, poorly fitted or top-dose-only effect, or another doubt; inactive = no such curve, though single readings can be large; an effect the other way counts as inactive or inconclusive.
SMILES,HPGD block,12-hLO inh,p53ts 39C kill,p53ts 32C tox
CC(=O)N1CCc2cc(NC(=O)c3ccc(C)cc3)ccc21,n,n,10µM,6.3µM
COCCCNC(=O)CCCn1c(=O)[nH]c2ccccc2c1=O,n,n,n,n
COc1ccc(CC(=O)NC2CC(=O)N(c3ccc4c(c3)OCCO4)C2)cc1 (stereo unspecified),x,x,n,n
Cc1cc(C(=O)CN2CC(C)OC(C)C2)c(C)n1-c1ccccc1 (stereo unspecified),n,n,n,n
O=C(Nc1c2c(nn1-c1ccc(Cl)cc1)CS(=O)(=O)C2)c1cccc(Cl)c1,x,x,n,n
Cc1cc(C)n(C(=O)CNC(=O)COc2ccccc2)n1,32µM,n,n,n
COC(=O)c1cc(OC)c(OC)cc1NC(=O)CCCCCN1C(=O)CCC1=O,n,n,n,n
O=C(CCC1CCCCC1)NCc1cccs1,10µM,n,x,x
O=C(CSc1nc(O)cc(=O)[nH]1)C1CC1,18µM,n,n,n
CCCC/C=C/C(NC(=O)c1ccc(C(F)(F)F)cc1)c1ccccc1 (stereo unspecified),n,n,n,n
Cc1cc(C)n2nc(SCc3nc4ccccc4[nH]3)nc2n1,n,n,n,n
CSc1ccccc1NC(=O)CSCc1ccc(C)cc1,16µM,n,x,x
Cc1cc(OCCCC(=O)N2CCCCC2)cc(C)c1Cl,7.94µM,n,n,n
COc1cc(/C=C2/C(=O)NN(c3cccc(C)c3)C2=O)ccc1OC(=O)c1ccco1,2µM,u,n,x
CCOc1ccc(C2c3c(oc4cc(C)c(C)cc4c3=O)C(=O)N2c2ccccn2)cc1 (stereo unspecified),x,x,n,n
Cc1ccc(S(=O)(=O)/C=C\C#N)cc1,3.55µM,n,12.6µM,12.6µM
O=[N+]([O-])c1nccn1C[C@H](O)CN1CCCCC1,n,n[11.4 µM],n[9.22 µM],n[9.22 µM]
Oc1ccc(O)c(-c2cnns2)c1,1.41µM,n,x,x
O=c1oc2ccccc2c(O)c1/C=N/c1ncccn1,u,u,n,n
CCCCOC(=O)CNc1n[nH]c(=S)[nH]c1=O,25.1µM,n,x,x
COC(=O)[C@@]1(Cc2ccc(OC)cc2)[C@H]2c3cc(C(=O)N4CCCC4)n(Cc4cc(F)c(F)c(F)c4)c3C[C@H]2CN1C(=O)c1ccccc1,n,n,n,n
Cn1c(=O)c2c(nc(NC3CCCCC3)n2Cc2ccccc2)n(C)c1=O,n,n,n,5.01µM
CCOc1ccc(NC(=O)CSc2cc(C)c3ccccc3n2)cc1,x,x,n,n
C=C1c2cccc(O)c2C(O)=C2C(=O)[C@@]3(O)C(O)=C(C(N)=O)C(=O)[C@@H](N(C)C)[C@@H]3[C@@H](O)[C@H]12,10µM,n,n,n
O=C(c1ccccc1)N1CCCCCC1,4.47µM,n,x,x
SMILES,HPGD block,12-hLO inh,p53ts 39C kill,p53ts 32C tox
CN1C(=O)CCC1c1cccnc1 (stereo unspecified),n,n,n,n
CCc1cccc(CC)c1NC(=O)CO/N=C(\C)c1cccs1,0.631µM,n,x,x
CC1CCCN(c2ccc(C(=O)NCc3cccs3)cn2)C1 (stereo unspecified),28µM,n,n,n
COc1cccc(NC(=O)N(Cc2cn(C)c3ccccc23)C2CCCCC2)c1,x,x,u,n
Cc1ccc(S(=O)(=O)c2ccc(C)cc2)cc1,n,n,x,x
CC(CN(C)C)NC(=O)c1ccc(Cc2nc3ccccc3[nH]2)cc1 (stereo unspecified),n,n,n,n
CCc1cc2c(NCC3CCCO3)ncnc2s1 (stereo unspecified),14µM,n,n,n
COc1ccc(OCC(=O)Nc2cc(-c3nc4ccccc4o3)ccc2Cl)cc1,x,x,n,n
COC(=O)c1ccc2c(c1)N(CC(=O)Nc1cccc(Cl)c1C)C(=O)c1ccccc1S2,x,x,n,n
Cc1ccccc1NC(=S)NCc1ccccc1,28µM,n,x,x
O=C(Cc1coc2cc3c(cc12)CCC3)NC1CCCCCCC1,14µM,n,x,x
CCCN1C=CC(=C2C(=O)c3ccccc3C2=O)C=C1,n,n,0.32µM,0.2µM
CC(=O)Nc1ccc(S(=O)(=O)N(c2cccnc2)S(=O)(=O)c2ccc(NC(C)=O)cc2)cc1,11µM,n,n,n
S=c1[nH]nc(C2CCCCC2)n1/N=C/C(Cl)=C\c1ccccc1,n,n,n,n
CCOC(=O)c1sc(N(Cc2ccccc2)C(=O)COC(=O)c2ccccc2O)nc1C,20µM,n,x,x
O=C(Nc1nnc(SCC(=O)N2CCCc3ccccc32)s1)c1ccccc1,n,n,8.9µM,x
CCCC(=O)Nc1ccc(S(=O)(=O)N2CCCC2)cc1,n,n,x,x
Cc1cccc(NC(=O)CC(C)(C)C)c1,16µM,n,n,n
CCOC(=O)c1cc(S(=O)(=O)NCc2cccc(Cl)c2)[nH]n1,x,x,n,n
CCCn1cc(SCC(=O)NCc2ccco2)c2ccccc21,18µM,n,n,n
O=C(CN1C(=O)NC2(CCCC2)C1=O)Nc1cccc(-c2nnc3n2CCCCC3)c1,n,n,n,n
Cc1cc(NS(=O)(=O)c2ccc(Nc3nc(-c4ccc(C)c(C)c4)cs3)cc2)no1,u,n,x,x
O=C(COC(=O)Cc1c(Cl)cccc1Cl)NCCC1=CCCCC1,13µM,n,x,x
Cn1c(=O)c2c(nc(SCc3cccnc3)n2Cc2ccc(F)cc2)n(C)c1=O,39.8µM,n,n,n
COc1ccc(C(=O)NC(=S)Nc2ccccc2N2CCOCC2)cc1[N+](=O)[O-],n,n,x,x
SMILES,HPGD block,12-hLO inh,p53ts 39C kill,p53ts 32C tox
COc1ccc(C2CC(=O)N(Cc3ccccc3)c3c2c(C)nn3-c2nc(C)cc(C)n2)c(OC)c1 (stereo unspecified),x,x,n,n
Cc1noc(C)c1C(=O)N1CCC2(CCN(Cc3ccccc3)CC2)CC1,n,n,n,n
CCOC(=O)c1c(NC(=O)COc2cccc(C(F)(F)F)c2)sc2c1CCC(C)C2 (stereo unspecified),x,x,n,n
O=C(NCC1CCCO1)c1ccc(COc2ccccc2Br)cc1 (stereo unspecified),3.98µM,n,x,x
Nc1cccc(-c2cn3ccsc3n2)c1,x,x,25.1µM,u
COc1cc(NC(=S)N2CCN(c3ccccn3)CC2)c(OC)cc1Cl,28µM,n,x,x
COc1ccc(CNc2ncnc3c2cnn3-c2ccc(C)c(C)c2)cc1,x,x,n,n
COc1ccc(Nc2ccc3cc(S(=O)(=O)N4CCCC4)ccc3n2)cc1Cl,x,x,n,n
Cc1ccc(SCc2nc(-c3ccc(C(=O)NCc4ccc(Cl)cc4)cc3)oc2C)cc1,x,x,n,n
Cc1ccccc1C(=O)Nc1nncs1,n,n,x,x
OCc1cc(C(O)CNCCCCCCOCCCCc2ccccc2)ccc1O (stereo unspecified),u,n,13µM,u
O=C1Nc2ccccc2C1=Nc1ccc(-c2nnc3n2CCCCC3)cc1,5µM,n,n,n
Cc1ccc(Cl)cc1NC(=O)Cn1c(=O)n(CCCS(=O)(=O)C2CCCCC2)c(=O)c2ccccc21,x,x,n,n
CCCCc1ccc(C(=O)Nc2ccc3nc(N4CCN(CC)CC4)cc(C)c3c2)cc1,x,x,7.9µM,n
CC(=O)N1CCCc2cc(S(=O)(=O)N(C)Cc3ccccc3)ccc21,31.6µM,n,n,n
Cc1n[nH]c(=S)n1/N=C/c1ccccc1OCc1ccc(Cl)cc1,10µM,n,x,x
CN(C)C(=O)Nc1ccc(Cl)c(Cl)c1,n,n,n,n
O=C(NCc1ccco1)c1ccc(CNc2c(N3CCCCC3)c(=O)c2=O)cc1,14µM,n,x,x
CCCCOC(=O)Nc1ccc(S(=O)(=O)Nc2ccc([N+](=O)[O-])cc2)cc1,n,u,x,x
O=C(Nc1nnc(/N=C/c2ccco2)s1)c1ccc(F)cc1,n,n,12.6µM,10µM
CCN(CC)C(=O)c1sc(NC(=O)c2ccncc2)c(C(=O)OC)c1C,22µM,n,x,x
O=C(Cc1cccs1)NCc1ccc2c(c1)OCO2,16µM,n,n,n
O=C(CSc1nc2ccccc2o1)Nc1nc2c(s1)CCCC2,x,x,12.6µM,u
COc1ccc2oc(-c3ccc(C)c(NC(=O)c4ccc(-c5ccccc5[N+](=O)[O-])o4)c3)nc2c1,x,x,10µM,n
Cc1cc(Nc2cccc(F)c2)nc(-c2ccccc2O)n1,n,n,16µM,u
O=C(NCCN1CCCCC1)c1ccc(Cc2nc3ccccc3[nH]2)cc1,n,n,n,n
